Assay results taken from PubChem BioAssay (NCATS).
Results filed as inconclusive are left out. A number with no mark means an inactive call. The call rests on the fitted dose curve; in most records, active means well fitted curve in the direction sought with a large enough effect; inconclusive means small, poorly fitted or top-dose-only effect, or another doubt; inactive means no such curve, though single readings can be large or run the other way.

Experiment: qHTS Assay for Identifying Gametocytocidal Compounds (AID 743244);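 further: actives lower the fluorescent signal which means gametocytes are killed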
Conditions: P. falciparum 3D7 stage III-V gametocytes, alamarBlue, 72 h; max response: stronger effect = lower value
In short: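 Compounds are pinned into medium, gametocytes (stage III–V, 3D7, 20,000 cells/well) added, and plates held 72 h at 37 °C in 5% CO2. AlamarBlue follows for 24 h before fluorescence reading.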
On the % scale 0 is the no-effect control and ±100 the full control effect.

Compound	max response [%]
Cn1cc[nH]c1=S	-4.61
O=C(O)[C@@H]1CSCN1	-11.5
CN1CCOC(c2ccccc2)c2ccccc2C1 (stereo not drawn)	-7.73
